In the library only some 3.5% were active in any assay of this set; here they are far more common.
KCNK9 block – human KCNK9 channel inhibition; Q9NPC2; HEK293 KCNK9, FluxOR thallium flux fluorescence; stronger effect = lower value; 1.2% of 310,000 active; B-score at 10 µM;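 active means ratio B-score over 3 SD below the library mean, with starting fluorescence within 5 SD of its mean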;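 further: negative B-score means less thallium flux so channel inhibition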
Kir21 block – blocks the mouse Kir2.1 inward-rectifier potassium channel; P35561; HEK293-Kir2.1, FluxOR thallium flux fluorescence; stronger effect = lower value; B-score at 10 µM; 0.85% of 310,000 active;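 active means fluorescence ratio B-score at or below minus 3 SD of library scores, with starting-brightness B-score within 2 SD, cut at about -4.2 in these data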;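 further: channel flux triggered by added potassium and thallium sulfate stimulus; B-score of peak minus minimum fluorescence over baseline after thallium stimulus; more negative B-score means stronger Kir2.1 block with less thallium influx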
TMEM16A inh – mouse TMEM16A channel inhibition, primary screen; Q8BHY3; HEK293 TMEM16A/YFP iodide influx fluorescence, ionomycin; normalized B-score (activity score, 25-100; higher = stronger inhibition) at 10 µM; 1.2% of 310,000 active; AID 588511;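 active means ratio plate-corrected score three or more library SD toward inhibition, starting fluorescence score within five deviations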;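 further: score derived from kinetic fluorescence span divided by baseline fluorescence per well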
ANO1 activ – activates or potentiates the mouse TMEM16A chloride channel; HEK293 TMEM16A/YFP-H148Q/I152L, iodide quench fluorescence; stronger effect = lower value; B-score at 10 µM; 0.3% of 340,000 active;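 active means fluorescence-ratio B-score plate-corrected deviation score at least 3 library SD below zero, with starting fluorescence score within 5 deviations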;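 further: channel opened by trigger with iodide after compound preincubation; score built on the fluorescence ratio of max minus min over baseline; more negative score means more quench and so TMEM16A activation or potentiation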
KCNK3 block – human KCNK3 channel inhibition, primary screen; O14649; CHO-KCNK3 thallium flux, FluxOR fluorescence; stronger effect = lower value; B-score at 10 µM; 0.84% of 340,000 active;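 active means B-score under library mean minus 4 SD, starting fluorescence ratio at most library mean plus 5 SD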;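 further: more negative B-score means stronger inhibition of thallium flux through KCNK3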
Target sequence (O14649 whole entry, looked up): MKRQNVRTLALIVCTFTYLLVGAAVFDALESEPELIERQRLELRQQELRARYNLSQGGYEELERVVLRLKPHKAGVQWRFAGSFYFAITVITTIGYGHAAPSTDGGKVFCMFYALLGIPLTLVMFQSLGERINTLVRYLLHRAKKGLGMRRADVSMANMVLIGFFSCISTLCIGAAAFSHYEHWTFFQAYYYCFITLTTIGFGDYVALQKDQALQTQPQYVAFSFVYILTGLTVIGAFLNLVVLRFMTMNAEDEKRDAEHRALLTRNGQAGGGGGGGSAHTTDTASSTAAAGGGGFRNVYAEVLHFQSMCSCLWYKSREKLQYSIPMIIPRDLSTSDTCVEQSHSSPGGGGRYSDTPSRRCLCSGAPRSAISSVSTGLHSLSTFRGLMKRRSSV
Of the large screens only hits and unclear results are named; the others gave an inactive call.

Clc1ccc2c(c1)C(N1CCNCC1)Cc1ccccc1S2 (configuration not stated)	Kir21 block -14, TMEM16A inh 25
COc1ccc(N2C3=C(CC4=C2CC(C)(C)CC4=O)C(=O)CC(C)(C)C3)cc1	Kir21 block -5.1
O=C(CCc1nc2ccccc2c(=O)[nH]1)N1CCN(S(=O)(=O)c2ccc(F)cc2)CC1	none (no result: KCNK9 block, Kir21 block, TMEM16A inh)
CCn1c(SCC(=O)NC(=O)NCc2ccco2)nc2sc(C)c(C)c2c1=O	none
O=c1[nH]c2ccc(NCc3ccccc3OCc3ccc(Cl)cc3)cc2[nH]1	none
CCOC(=O)[C@@H](C)N(Cc1ccc(OC)cc1)S(=O)(=O)N(Cc1ccccc1)[C@H](C(=O)OC)C(C)C	none (no result: KCNK9 block, Kir21 block, TMEM16A inh)
O=C(O)c1ccc(-c2nc(-c3ccc(Cl)cc3Cl)cs2)cc1	none
O=C1S/C(=C\c2ccc(O)c([N+](=O)[O-])c2)C(=O)N1c1ccccc1Cl	TMEM16A inh 100
Cc1ccc(S(=O)(=O)c2c(C)cc(C)nc2Oc2cccc(C(F)(F)F)c2)cc1	KCNK9 block -7.3
O=C(c1ccc2c(c1)OCO2)C1CCCN(Cc2ccc3nsnc3c2)C1 (configuration not stated)	none
CC(Sc1nc(N)cc(=O)[nH]1)C(=O)NC1CCCCC1 (configuration not stated)	ANO1 activ -9.7 (no result: KCNK9 block, Kir21 block)
CCNC(=S)N1CCn2cccc2C1c1ccc(F)cc1 (configuration not stated)	KCNK9 block -8
O=C(c1ccccc1)N1CCCCC(S(=O)(=O)c2ccc3ccccc3c2)C1=O (configuration not stated)	none
CCCCNC(=O)c1onc(CSc2ccc(Cl)cc2)c1C(=O)NCCCC	none
Cc1ccc(S(=O)(=O)N2[C@@H](c3cccc(Cl)c3)C(C(=O)O)=CC[C@H]2c2cccc(Cl)c2)cc1	TMEM16A inh 100 (no result: KCNK9 block, Kir21 block)
O=C(NNc1c([N+](=O)[O-])cc(C(F)(F)F)cc1[N+](=O)[O-])c1ccco1	TMEM16A inh 100
Oc1ccccc1CN1CCCC(N2CCN(c3cccc(C(F)(F)F)c3)CC2)C1 (configuration not stated)	none
Cc1nn(C)c(C)c1Sc1ccc(Br)cc1	TMEM16A inh 25
COc1ccccc1OCCCCN1CCC(C)CC1	none
Cn1c(=O)c(C(=O)NCc2ccccc2)c(O)c2ccccc21	none
COc1ccc(N2C3=C(CC4=C2CCCC4=O)C(=O)CCC3)cc1	KCNK9 block -6.6
CC(NCCC1(Cc2ccccc2Cl)CCOC(C)(C)C1)c1cccs1 (configuration not stated)	Kir21 block -4.9
COc1ccc(S(=O)(=O)N(Cc2ccccc2)c2ccccc2C(=O)Nc2ccccc2C(=O)NCc2ccco2)cc1	KCNK9 block -6.9
C=CCNC(=S)NCC1COc2ccccc2O1 (configuration not stated)	none
CCN1C(=O)[C@H]2[C@@H](c3ccc(-c4ccc(OC)cc4)cc3)N[C@@](CC(C)C)(C(=O)OC)[C@H]2C1=O	none
Cc1ccc(OCCCCN2CCC(C)CC2)c(Br)c1	Kir21 block -6
Cc1cc(C)c2nc(N3CCCN(C(=O)c4cnccn4)CC3)c(C#N)cc2c1	Kir21 block -4.97
O=C(Nc1ccc2oc(-c3ccccc3)nc2c1)c1ccc2c(c1)OCCO2	TMEM16A inh 25
CCOC(=O)C1=C(C)OC(N)=C(C#N)C1c1c(C)nn(-c2ccc(C)cc2)c1Cl (configuration not stated)	KCNK9 block -9.8 (no result: TMEM16A inh, ANO1 activ, KCNK3 block)
Cc1ccc(OCCCCCCN2CCNCC2)c(Br)c1	Kir21 block -5.6
c1ccc2c(OCCCCN3CCOCC3)cccc2c1	none
CCc1ccc(C2=CC(c3cc(Br)ccc3F)n3ncnc3N2)cc1 (configuration not stated)	KCNK3 block -8.89 (no result: KCNK9 block, Kir21 block)
Cc1ccc(OCC(=O)N/N=C/c2cc([N+](=O)[O-])ccc2N2CCCCC2)cc1	KCNK9 block -7.4
CCn1ccnc1CN(C)Cc1cn(-c2cc(C)ccc2C)nc1-c1ccccc1	none
COc1ccccc1NCCC(=O)OCC(=O)NC1CCCCCC1	Kir21 block -7.7
CC(=O)Nc1ccc(S(=O)(=O)NC(CC(=O)O)c2ccc(C)cc2)cc1 (configuration not stated)	none
COc1ccc2[nH]cc(CCNC(=O)c3ccco3)c2c1	none (no result: KCNK9 block, Kir21 block, TMEM16A inh)
Cc1ccc(S(=O)(=O)N2CCC(C(=O)OCCOc3cccc(C)c3)CC2)cc1	none (no result: KCNK9 block, Kir21 block, TMEM16A inh)
Cc1cc(C)cc(NS(=O)(=O)c2c(C)[nH]c(=O)[nH]c2=O)c1	none
O=c1c2ccccc2nnn1Cc1ccc(F)cc1	TMEM16A inh 100
Cc1c(C(=O)N2CCCC2)c(S(=O)(=O)Nc2ccccc2)c(C)n1C	none
Cc1noc(C)c1COC(=O)CNC(=O)c1cccc(F)c1	none
Oc1c(C=Nc2cccc3cccnc23)sc2ccccc12	KCNK9 block -8.12 (no result: ANO1 activ, KCNK3 block)
CCCn1c(SCC(=O)Nc2ccc(S(=O)(=O)N(C)C)cc2)n[nH]c1=O	none
Cc1ccccc1NS(=O)(=O)c1cc(C(=O)NCCSC2CCCCC2)ccc1C	KCNK9 block -8
OC1(c2cccc(C(F)(F)F)c2)CCN(c2ccc(-c3ccccc3)nn2)CC1	none (no result: KCNK9 block, Kir21 block)
COc1ccc(CN(C(=O)c2ccco2)c2ccccc2)cc1	Kir21 block -4.2
COC(=O)c1sccc1NC(=O)CSc1ccccc1NS(=O)(=O)c1ccccc1Cl	KCNK9 block -7.2
C/C(=N\NC(=O)C1(C)CC1(Br)Br)c1cccc(NC(=O)C2CCC2)c1 (configuration not stated)	KCNK9 block -7.4
CCN(CC)CCN(C(=O)Cn1nnc(-c2ccc(C)o2)n1)C(C(=O)NC1CCCC1)c1ccc(F)cc1 (configuration not stated)	none (no result: TMEM16A inh)
O=[N+]([O-])c1ccc(-[n+]2ccc3ccccc3c2)c([N+](=O)[O-])c1	Kir21 block -4.73
CCCN(CC(=O)Nc1ccccc1OC)C(=O)c1ccc(S(=O)(=O)NCc2ccco2)cc1	ANO1 activ -45 (no result: KCNK9 block, Kir21 block, TMEM16A inh)
CCC(C)Sc1ccc([C@@H]2[C@@H]3C(=O)N(C)C(=O)[C@@H]3[C@]3(C(=O)OC)CCCCN23)cc1 (some centres not stated)	none
O=S(=O)([N-]c1nc2ccccc2nc1-[n+]1ccc(-c2ccncc2)cc1)c1ccccc1	ANO1 activ -5.26
CC1OC2(OC1C)C(=O)Nc1ccccc12 (configuration not stated)	none
COc1ccc2sc(N(CCN(C)C)C(=O)c3cc(Cl)sc3Cl)nc2c1	ANO1 activ -5.87
Cc1ccc(C(=O)N2CCN=C2SCc2ccc([N+](=O)[O-])cc2)cc1	ANO1 activ -5.8
C/C(=N\NC(=S)NC1CCCCC1)c1cccc(C(F)(F)F)c1	none
S=C1CC2CCCC(C2)N1 (configuration not stated)	none (no result: KCNK9 block, Kir21 block, TMEM16A inh)
c1ccc(C2OC3c4cccc5cccc(c45)C3N2c2ccccc2)cc1 (configuration not stated)	KCNK9 block -7.9
CCC(Oc1nc2ccccc2nc1-c1ccccc1NC(C)=O)C(=O)c1ccccc1 (configuration not stated)	none
Cc1nn(C(C)C(=O)Nc2sc3c(c2C#N)CCCC3)c(C)c1[N+](=O)[O-] (configuration not stated)	TMEM16A inh 100

Screening results from PubChem BioAssay.
